# This is a sample that favours compounds with a hit; in the whole collection about 19% have one here.
# HT1080 IDH1KD tx: kills HT-1080 cells with IDH1 knockdown; HT-1080 IDH1 knockdown viability, ATP luminescence, 48 h; Potency, µM (highest dose often 46.1 µM), for the others: top-dose activity, negative = toxicity, hits mostly cytotoxic; hit rate 2% among 360,000;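 also: 0% = DMSO wells and -100% = cell-free medium wells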
#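 Luminescent ATP read-out (CellTiter-Glo, 10 min at room temperature) after 48 h compound exposure at 37 °C gave viability of IDH1-knockdown HT-1080 cells. Activity was normalised to DMSO and cell-free wells, then fitted as concentration-response curves.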
# KB-3-1 cytotox: kills parental KB-3-1 adenocarcinoma cells; KB-3-1 viability, CellTiter-Glo ATP luminescence, 72 h; hit rate 1.4% among 400,000; Potency, µM (doses to about 46.1 µM), most hits filed as cytotoxic; also: nearly all actives have a fitted effect of over 60% in size
#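 Luminescent ATP read-out (CellTiter-Glo) measures survival of drug-naive KB-3-1 cells after 72 h compound exposure at 37 °C. Titration series was screened from lowest to highest concentration, with DMSO vehicle plates as background controls.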
# DT40 TDP1 no CPT: qHTS for Inhibitors of human tyrosyl-DNA phosphodiesterase 1 (TDP1): qHTS in cells in absence of CPT. DT40 Tdp1-/- hTDP1 cells, no CPT, ATP luminescence, 48 h. Potency, µM (top dose mostly 46.2 µM), for inactives: top-dose activity change, negative = growth inhibition, most hits filed as inhibitors. hit rate 15% among 420,000. AID 686978, 2013; also: nearly all actives have a fitted effect of over 55% in size
#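 Readout: luminescence from CellTiter-Glo after 30 min in the dark at RT. Cells: DT40 Tdp1-/- with stable hTDP1, 400/well. Exposure: compounds alone, ≥48 hr, 37 °C.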
# HT1080-NT tox: kills 2HG-producing HT-1080-NT fibrosarcoma cells; HT-1080-NT fibrosarcoma viability, CellTiter-Glo ATP luminescence, 48 h; Potency, µM (top dose mostly 46.1 µM), inactives show at the highest dose activity, negative = less viability, most hits filed as cytotoxic; hit rate 1.6% among 360,000; AID 686970;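 also: NT is the 2HG producing partner of a matched IDH1 knockdown line; 0% = DMSO-treated cells and -100% = media-only wells without cells; nearly all actives have a fitted effect of over 55% in size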
#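 A 48-hour cytotoxicity screen used HT-1080-NT cells plated 2 hours before compound delivery. ATP-based CellTiter-Glo luminescence measured viability, normalized to DMSO and no-cell controls.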
# KB-V1 cytotox: KB-V1 MDR subline cytotoxicity. KB-V1 MDR cells viability, CellTiter-Glo, 72 h. Potency, µM (doses to about 46.1 µM), usual class: cytotoxic. hit rate 3.4% among 400,000. AID 1347076; also: nearly all actives have a fitted effect of over 60% in size
#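 Drug-selected KB-V1 cells, grown in DMEM lacking phenol red with 10% FBS, receive compound titrations; after three days at 37 degrees C, surviving cell ATP is quantified by CellTiter-Glo luminescence and responses normalized and curve-fitted.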
# DT40 TDP1 CPT: DT40-hTDP1 cell growth loss with CPT; Potency, µM (titrated, usually from 46.2 µM), for the others: top-dose activity change, negative = growth inhibition, hits mostly inhibitors; chicken DT40 Tdp1-/-;hTDP1 cells + 20 nM CPT, ATP luminescence, 48 h; hit rate 12% among 420,000; also: nearly all actives have a fitted effect of over 55% in size
#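 Chicken DT40 Tdp1-/- cells stably complemented with human TDP1 were seeded at 400 cells/well in medium containing 20 nM camptothecin, exposed to pin-transferred compounds, and grown at 37 °C for at least 48 hr. Viability was read as ATP luminescence.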
# * marks the source's active call; other numbers are inactive results; i = inactive; ? = inconclusive; / = no result given. Calls follow the shape of the dose curve; as a rule, active = well fitted curve in the direction sought with a large enough effect; inconclusive = small, poorly fitted or top-dose-only effect, or another doubt; inactive = no such curve, though single readings can be large; an effect the other way counts as inactive or inconclusive. Unless noted, % is scaled to controls: 0 for no effect and ±100 for the full control effect; potency is read from the fitted curve at half-maximal effect.
SMILES,HT1080 IDH1KD tx,KB-3-1 cytotox,DT40 TDP1 no CPT,HT1080-NT tox,KB-V1 cytotox,DT40 TDP1 CPT
CCOc1ccc(CCNC(=O)CN2C(=O)COc3ccc(S(=O)(=O)N4CCCC4)cc32)cc1,/,i,?,/,i,?
COc1c(C)cc(C(O)c2ncc(-c3ccccc3)[nH]2)cc1C (stereo unspecified),?,i,?,-16%,i,?
COc1ccc(-c2ccc(C(=O)NCc3ccncc3)c3occc23)c(C)c1,?,i,1.8µM*,-30%,i,2.1µM*
Cc1cc(C)n(CCc2nc(-c3cc4ccccc4o3)cs2)n1,6%,i,18µM*,2%,16µM*,18µM*
Cc1cccc(OCCn2c(-c3ccc(Cl)cc3)nc3ccccc3c2=O)c1C,/,i,10%,/,i,-12%
Cc1ccc(NC(=O)C2(C)CCN2C(=O)C2CCCCC2)cc1C (stereo unspecified),24%,i,18µM*,18%,i,?
c1ccc(-c2ccccc2OCCCCN2CCCCC2)cc1,?,i,16µM*,?,i,?
O=C1CN(c2nc(-c3ccccc3)c3cc(Cl)ccc3n2)c2ccccc2N1,4%,i,21µM*,5%,i,16µM*
COC(=O)C(C(=O)OC)c1ccccc1NS(=O)(=O)c1c(C)cc(C)cc1C,?,?,21µM*,?,?,16µM*
CCn1cc(C(=O)N2CCN(c3ccccc3F)CC2)c(=O)c2cc(S(=O)(=O)N(C)C3CCCCC3)ccc21,/,i,?,/,i,-7%
Cc1ccc(-c2nnc(N3CCN(C(=O)c4ccco4)CC3)c3ccccc23)cc1,1%,i,?,-2%,?,21µM*
O=C(NCCc1ccccc1)c1ccc(NC(=O)C2CCCC2)cc1,2%,i,-24%,0%,i,-21%
CN1CCc2c(sc(N)c2C(=O)c2ccc(Cl)cc2)C1,2%,i,?,4%,?,?
CN1C(=O)N(C)c2cccc3cccc1c23,12%,i,25%,16%,i,3%
O=c1oc2ccccc2n1CCn1c2ccccc2c2nc3ccccc3nc21,4%,i,5.8µM*,2%,i,16µM*
OCCCc1nc2ccccc2n1CCc1ccccc1,10%,i,-8%,6%,i,0%
CCOc1ccccc1-c1nc(CN2CCCN(C(=O)c3ccco3)CC2)c(C)o1,-1%,i,?,6%,i,?
O=C(O)c1ccc2c(c1)C(=O)N(c1ccc(Nc3ccccc3)cc1)C2=O,0%,i,5%,14%,i,-10%
Cc1ccc(N(C(=O)c2ccccc2Cl)C2=NC(C)CS2)c(C)c1 (stereo unspecified),-17%,i,18µM*,-23%,i,?
C=CCN(C(=O)c1cccc(N2C(=O)C3CC=CC(C)C3C2=O)c1)c1ccccc1 (stereo unspecified),-9%,i,4.6µM*,0%,?,?
CCOc1ccc(NS(=O)(=O)c2ccc3c(c2)oc(=O)n3C)cc1,6%,i,?,-1%,15µM*,-29%
S=c1[nH]nc(-c2ccccn2)n1/N=C/c1ccc(Br)s1,-7%,i,-8%,-17%,i,5%
CCOC(=O)c1noc2nc(C)n(CC(=O)Nc3ccc(OC)c(Cl)c3)c(=O)c12,/,i,/,/,i,/
COc1ccccc1N(C)S(=O)(=O)c1ccc(C(=O)Nc2cccc(Br)c2)cc1,0%,?,16µM*,-21%,?,?

# Source: PubChem
